Assay outcomes from PubChem.
This is a sample that favours compounds with a hit; in the whole collection about 21% have one here.
ELG1 DNA repair: qHTS screen for small molecules that inhibit ELG1-dependent DNA repair in human embryonic kidney (HEK293T) cells expressing luciferase-tagged ELG1; HEK293T ELG1-luciferase reporter, luminescence, 16 h; DNA damage induced by 5-fluorouridine; Potency, µM (series often up to 46.1 µM), for inactives: at the top dose activity change, negative = inhibition, actives largely listed as inhibitors; 330,000 compounds, 2.3% hits; further: potency means the concentration at half of the fitted maximal effect; nearly all actives have a fitted effect of over 55% in size
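DMSO vehicle served as the neutral condition. Each well held 2,000 cells given 5-fluorouridine plus compound; after 16 hr at 37 °C/5% CO2, ONE-Glo was added and luciferase measured 30 min later.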
DT40 TDP1 no CPT: qHTS for Inhibitors of human tyrosyl-DNA phosphodiesterase 1 (TDP1): qHTS in cells in absence of CPT; DT40 Tdp1-/- hTDP1 cells, no CPT, ATP luminescence, 48 h; Potency, µM (doses to about 46.2 µM), without a hit: top-dose activity change, negative = growth inhibition, usual class: inhibitors; 420,000 compounds, 15% hits; AID 686978, 2013; further: potency means the concentration at half of the fitted maximal effect; nearly all actives have a fitted effect of over 55% in size
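Luminescent ATP content (CellTiter-Glo) served as the growth readout. Knockout chicken DT40 cells expressing human TDP1 were exposed to compounds without camptothecin for a minimum 48 hr at 37 °C.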
TDP1 cell CPT: qHTS for Inhibitors of human tyrosyl-DNA phosphodiesterase 1 (TDP1): qHTS in cells in presence of CPT | chicken DT40 Tdp1-/-;hTDP1 cells + 20 nM CPT, ATP luminescence, 48 h | Potency, µM (top dose mostly 46.2 µM), without a hit: at the top dose activity change, negative = growth inhibition, actives largely listed as inhibitors | 420,000 compounds, 12% hits; further: potency means the concentration at half of the fitted maximal effect; nearly all actives have a fitted effect of over 55% in size
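Chicken DT40 Tdp1-/- cells complemented with human TDP1, 400 cells/well, exposed to compounds plus 20 nM camptothecin for at least 48 h at 37 C; viability read as ATP content by CellTiter-Glo luminescence.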
IL1B secr inh: qHTS for Inhibitors of Inflammasome Signaling: IL-1-beta AlphaLISA Primary Screen | AID 743279, 2014 | THP-1 LPS/ATP IL-1B secretion, AlphaLISA, 16 h; stronger effect = lower value | 360,000 compounds, 4.7% hits | activity change, % at 57.5 µM; in the data active means activity change below about -50%; inconclusive means mostly about -30% to -49%
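THP-1 cells pretreated 1 hr with compounds (up to 57.5 uM final), then stimulated with LPS (250 ng/mL final) plus ATP (1.25 mM final); secreted IL-1B measured by AlphaLISA after 16 hr, decreased signal indicating inhibition.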
RORgamma inh: qHTS for inhibitors of ROR gamma transcriptional activity | Potency, µM (doses to about 53.6 µM), without a hit: at the highest dose activity change, negative = inhibition, most hits filed as inhibitors | AID 2551, 2010 | 310,000 compounds, 5.4% hits | Drosophila S2 Gal4-RORgamma UAS-luciferase reporter, 20 h; further: potency means the concentration at half of the fitted maximal effect; nearly all actives have a fitted effect of over 60% in size
Target sequence (P51450 whole entry, looked up, the tested form may be a part): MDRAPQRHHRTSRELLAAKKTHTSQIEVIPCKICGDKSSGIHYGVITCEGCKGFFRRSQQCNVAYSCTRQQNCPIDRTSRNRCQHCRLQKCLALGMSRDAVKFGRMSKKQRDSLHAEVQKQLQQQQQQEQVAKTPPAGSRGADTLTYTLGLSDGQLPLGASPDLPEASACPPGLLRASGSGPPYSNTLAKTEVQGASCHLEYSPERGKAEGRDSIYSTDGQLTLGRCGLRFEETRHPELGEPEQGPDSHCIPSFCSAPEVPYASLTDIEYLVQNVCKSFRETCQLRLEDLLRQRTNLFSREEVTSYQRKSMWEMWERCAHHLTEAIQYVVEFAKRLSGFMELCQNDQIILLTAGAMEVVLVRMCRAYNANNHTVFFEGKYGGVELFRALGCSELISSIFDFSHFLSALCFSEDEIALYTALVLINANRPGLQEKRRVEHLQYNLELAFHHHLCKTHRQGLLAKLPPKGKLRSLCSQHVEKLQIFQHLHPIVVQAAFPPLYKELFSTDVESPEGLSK
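ROR gamma transcriptional activity was tracked as Gal4-UAS luciferase output in stably transfected Drosophila Schneider cells, with compound added 1 hr before 700 uM copper sulfate induction and a 20 hr ambient-temperature incubation.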
Gal4-VP16 FLuc: VP16 counterscreen qHTS for inhibitors of ROR gamma transcriptional activity. Drosophila S2 Gal4-VP16 UAS-luciferase, luminescence, 20 h. Potency, µM (doses to about 53.6 µM), for inactives: at the top dose activity, negative = inhibition, actives largely listed as inhibitors. 310,000 compounds, 3.5% hits. AID 2546, 2010;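 further: Gal4-VP16 expression switched on by copper sulfate through the metallothionein promoter; potency means the concentration at half of the fitted maximal effect; nearly all actives have a fitted effect of over 50% in size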
Active calls of the source: *; i = inactive; ? = inconclusive; · = no result shown; [ ] = another dose, or the depositor's remark. Unless noted, the call rests on the fitted dose curve; in most records, active means well fitted curve in the direction sought with a large enough effect; inconclusive means small, poorly fitted or top-dose-only effect, or another doubt; inactive means no such curve, though single readings can be large; an effect the other way counts as inactive or inconclusive. On the % scale 0 is the no-effect control and ±100 the full control effect.

SMILES | ELG1 DNA repair | DT40 TDP1 no CPT | TDP1 cell CPT | IL1B secr inh | RORgamma inh | Gal4-VP16 FLuc
COC(=O)Nc1ccc(SCC(=O)c2ccc(Cl)cc2)cc1 | 7% | ? | ? | -62* | -33% | 3%
CCS(=O)(=O)c1ncc(Cl)c(C(=O)Nc2ccccc2OC)n1 | -7% | 1µM* | 1µM* | -94* | ? | 1.4µM*
Cc1ccc(S(=O)(=O)N2CCCN(C(=O)CNC(=O)c3cccc(C)c3)CC2)cc1 | -7% | 0% | -14% | -6 | · | ·
Cc1cc(C)nc(NS(=O)(=O)c2ccc(NC(=S)NC(=O)CC(C)C)cc2)n1 | 0% | -1% | -2% | -7 | 25% | 17%
O=C(N/N=C\c1cccnc1)c1ccc(Br)s1 | ? | -28% | ? | i | 24% | -1%
Cc1cccc(NC(=S)NCCc2c[nH]c3ccccc23)c1 | -3% | ? | ? | 2 | 2.5µM* | 1µM*
N#Cc1cc2c(=O)n3ccccc3nc2n(-c2nnc(SCc3ccc(F)cc3)s2)c1=O | · | -23% | -18% | · | · | ·
CSc1nncc(=O)[nH]1 | -19% | 23µM* | ? | 22 | -40% | 6%
COc1ccccc1N1CCN(C(CNC(=O)C(=O)NCCc2ccccc2)c2cccnc2)CC1 (stereo not drawn) | · | 8.2µM* | 10µM* | · | · | ·
COc1ccccc1Oc1ccc(S(=O)(=O)NCc2ccccn2)cc1 | ? | 14µM* | ? | -4 | -10% | -16%
CCc1nc2ccc(C(=O)NCCOc3ccc(OC)cc3)cn2c1N(CC)CCOC | · | ? | ? | -16 | · | ·
Cc1ccc(Cn2ccc(=O)c(OCc3c(Cl)cccc3Cl)c2C)cc1 | 0% | 15µM* | 18µM* | -59* | ? | ?
C[C@H]1CN([C@@H](C)CO)C(=O)c2cc(NC(=O)c3ccncc3)ccc2O[C@H]1CN(C)Cc1ccc(C(=O)O)cc1 | 12% | 20% | 3% | -3 | · | ·
CCCCCCN(C(=O)CCCCCN1C(=O)NC(c2ccc(-c3ccccc3)cc2)C(C(=O)OCc2ccccc2)=C1C)C(C(=O)NCCCC)C1CCCCC1 (stereo not drawn) | 2% | · | · | · | 15% | 0%
CCNC(=S)N(CCCN(C)C)Cc1cc2cc3c(cc2[nH]c1=O)OCCO3 | 28% | 1% | -3% | -13 | -2% | -4%
COc1ccc(C(CNS(=O)(=O)c2ccc(NC(C)=O)c(OC)c2)N2CCCCC2)cc1 (stereo not drawn) | 27% | 1% | -7% | 3 | · | ·
Cc1cccc(S(=O)(=O)c2cn(Cc3ccccc3)c3cc(N4CCC(C)CC4)c(F)cc3c2=O)c1 | · | 8.2µM* | 5.8µM* | · | · | ·
Nn1c(SCC(=O)NCCc2ccc(F)cc2)nnc1C1CCCCC1 | 5% | -5% | 0% | 10 | · | ·
Cc1cc(NC(=O)C(=O)NCCN2CCN(C(=O)c3cccs3)CC2)ccc1Br | ? | ? | ? | ? | ? | -7%
Cc1cnc(C)c(Nc2nc(C(N)c3ccccc3)cs2)n1 (stereo not drawn) | · | ? | ? | 0 | · | ·
O=C1CC(c2ccc(F)cc2)CC2=C1C(c1ccc([N+](=O)[O-])o1)Nc1ccccc1N2 (stereo not drawn) | ? | 16µM* | ? | -74* | ? | 32%
COc1ccc(-n2cc(-c3ccccc3)c3c(SC(C)C(C)=O)ncnc32)cc1 (stereo not drawn) | · | -9% | -11% | · | · | ·
CC(=O)OC1CCC2C3CCc4cc(OP(=O)(N5CC5)N5CC5)ccc4C3CCC12C (stereo not drawn) | · | ? | ? | -2 | · | ·
O=C1Nc2cc(C(=O)N3CCOCC3)ccc2S/C1=C/c1ccccc1F | · | ? | 16µM* | -20 | · | ·
Cc1ccc(NC2=C(CC(=O)O)C(c3ccccc3)N(c3ccc(C)cc3)C2=O)cc1 (stereo not drawn) | 13% | ? | 16µM* | 26 | 16% | 8%
SMILES | ELG1 DNA repair | DT40 TDP1 no CPT | TDP1 cell CPT | IL1B secr inh | RORgamma inh | Gal4-VP16 FLuc
COc1cc(OC)c(/C=N/NC(=O)c2ccc(NC(C)=O)cc2)cc1Br | -2% | -15% | 12% | -3 | 2% | 2%
Cc1ccc2c(c1)/C(=C/c1ccc(F)cc1)C(=O)N2 | -10% | 21µM* | ? | -75* | -2% | -1%
Cc1cc(C)n(-c2nc(C)c(C)c(=O)n2CC(=O)Nc2ccc(Cl)c(Cl)c2)n1 | · | 7.3µM* | 15µM* | · | · | ·
Cc1cc(NC(=S)N(CCN2CCOCC2)Cc2ccccc2F)ccc1Cl | ? | 18µM* | ? | -58* | 10µM* | ?
CCOC(=O)c1c(NC(=O)c2ccco2)sc(C(=O)N2CCCC2)c1C | ? | ? | ? | -13 | -17% | -1%
Cc1ccccc1C(=O)Nc1cccc(NC(=O)Cn2cnc3c(=O)n(C)c(=O)n(C)c32)c1 | ? | 8.2µM* | 10µM* | 47 | -15% | 1%
CCCn1c(SCC(=O)c2cc(C)n(C3CC3)c2C)n[nH]c1=O | ? | -18% | -8% | -7 | · | ·
Cc1nnc(NC(=O)C2CC(=O)N(Cc3ccccc3)C2)s1 (stereo not drawn) | ? | -1% | -1% | -6 | -20% | 4%
C=CCNC(=O)c1onc(CSc2cccc(OC)c2)c1C(=O)O | -1% | -1% | -10% | 14 | 20% | -6%
Nc1c(C(=O)NCc2ccco2)c2nc3ccccc3nc2n1CCc1ccccc1F | -29% | ? | 16µM* | -58* | -24% | 16%
O=C(c1cccc(Cl)c1)N(Cc1ccco1)Cc1ccccc1Cl | · | -80% | ? | · | · | ·
COc1ccc(-c2ccc(=O)n(CC(=O)NCCc3ccccc3)n2)cc1 | · | -2% | 8% | · | · | ·
COCc1cc(Sc2ccc(Br)cc2)nc(-c2ccccc2)n1 | 1% | ? | -17% | 6 | ? | -5%
Cc1cccc(C)c1OCC(=O)Nc1cccc(S(=O)(=O)N2CCCCCC2)c1 | · | 21µM* | 21µM* | -5 | · | ·
CCCCOc1ccc(S(=O)(=O)Nc2ccc(-c3ccc(N4CCC(C)CC4)nn3)cc2)cc1 | · | 29µM* | 12µM* | · | · | ·
Cc1ccc(S(=O)(=O)c2c(Nc3cc(F)ccc3F)sc(C(=O)c3ccc(F)cc3)c2N)cc1 | · | 16µM* | 21µM* | · | · | ·
CCOc1cc(N2CCOCC2)c(OCC)cc1NC(=O)CSc1ccccc1C(=O)O | -2% | -19% | ? | 11 | · | ·
COc1ccc(C(=O)NNC(=O)c2cc3ccccc3cc2O)cc1 | · | 13µM* | ? | 140 | · | ·
